A selection: hits, their analogues and other compounds. The true share with any hit is near 2.7%.
GLP1R cytotox: cytotoxicity counter-screen for GLP-1 receptor inverse agonists; actives 0.13% (n = 410,000); AID 624418; HEK293 cAMP-luciferase reporter cells, luminescence, 24 h; Potency, µM (doses to about 38.3 µM), for inactives: at the top dose activity change, negative = inhibition, most hits filed as inhibitors;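 further: loss of luciferase light is scored as toxicity; on the % scale 0 is the no-effect control and ±100 the full control effect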
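A 23 nL compound transfer followed 12 hours of cell culture at 37 deg C; exposure then lasted 24 hr. Luciferase assay detection reagent was dispensed and plates read for luminescence after a 12 min room-temperature wait.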
GLP-1R inv ag: GLP-1 receptor (human) inverse agonism; Potency, µM (highest dose often 38.3 µM), for inactives: at the highest dose activity change, negative = inhibition, hits mostly inhibitors; actives 1.6% (n = 410,000); AID 624417; P43220; HEK293 GLP-1R CRE-luciferase, luminescence, 24 h; GLP-1R form is constitutively active; further: on the % scale 0 is the no-effect control and ±100 the full control effect; nearly all actives have a fitted effect of over 55% in size
Target sequence (P43220 whole entry, looked up): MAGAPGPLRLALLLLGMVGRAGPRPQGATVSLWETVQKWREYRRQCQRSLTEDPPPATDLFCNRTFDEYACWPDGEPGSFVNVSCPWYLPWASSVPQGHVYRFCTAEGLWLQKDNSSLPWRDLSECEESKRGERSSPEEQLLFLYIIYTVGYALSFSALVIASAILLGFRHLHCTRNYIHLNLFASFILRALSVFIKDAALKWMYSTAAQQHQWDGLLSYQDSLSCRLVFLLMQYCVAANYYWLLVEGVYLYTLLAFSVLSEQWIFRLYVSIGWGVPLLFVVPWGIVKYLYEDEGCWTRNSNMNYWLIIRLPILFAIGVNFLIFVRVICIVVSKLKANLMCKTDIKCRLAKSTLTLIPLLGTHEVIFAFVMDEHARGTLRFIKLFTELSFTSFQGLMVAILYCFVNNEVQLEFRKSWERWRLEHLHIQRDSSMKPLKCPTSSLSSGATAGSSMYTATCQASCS
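HEK293 cells stably co-expressing a cAMP-responsive luciferase reporter and constitutively active GLP-1R were seeded, incubated 12 h, then exposed to compounds for 24 h at 37 C. Luminescence was read 12 min after detection reagent; inverse agonists lower signal.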
a7 integrin act: integrin-mediated muscular dystrophy alleviation activation; alpha7betagal myoblasts, beta-gal FDG fluorescence, 48 h; Potency, µM (highest dose often 38.3 µM), without a hit: at the top dose activation, usual class: activators; actives 0.064% (n = 350,000);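 further: 100% = response of the positive control SU9516; nearly all actives have a fitted effect of over 60% in size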
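alpha7betagal+/- myoblasts (passage 13, 250/well) treated 48 h at 37C with compounds at 1:260 dilution of DMSO stock. Lysed, then beta-galactosidase activity read as FDG fluorescence (ex 480/em 540) after 30 min, with pre-read for autofluorescence.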
BRCA1 expr up: BRCA1 expression activation | MCF7-BRCA1-FFLuc reporter, luminescence, 48 h; response scale: scaled: vehicle 0%, 10 µM genistein 100% | Potency, µM (series often up to 46.1 µM), for the others: at the highest dose activation, usual class: activators | actives 1.1% (n = 380,000) | AID 624202; further: nearly all actives have a fitted effect of over 80% in size
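Cells: MCF7-BRCA1-FFLuc, 2000/well. Exposure: 48 h, 37 °C, 5% CO2. Read: luminescence, 15 min post-substrate. Controls: genistein 10 microM (maximal activation), DMSO (neutral).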
GLP-1R agonist: activates the human GLP-1 receptor | P43220 | HEK293 GLP-1R CRE-luciferase, luminescence, 4-6 h; cells express a hypersensitive GLP-1R form | Potency, µM (top dose mostly 45.6 µM), inactives show at the top dose activation, most hits filed as activators | actives 0.007% (n = 380,000); further: % of control where 0% means no effect
* = called active by the depositor; ? = inconclusive; · = no result given; [ ] = another dose, or the depositor's remark. The call rests on the fitted dose curve; in most records, active means well fitted curve in the direction sought with a large enough effect; inconclusive means small, poorly fitted or top-dose-only effect, or another doubt; inactive means no such curve, though single readings can be large; an effect the other way counts as inactive or inconclusive. Potency means the concentration at half of the fitted maximal effect.

SMILES	GLP1R cytotox	GLP-1R inv ag	a7 integrin act	BRCA1 expr up	GLP-1R agonist
N=c1c(S(=O)(=O)c2ccc(Br)cc2)cc2c(=O)n3ccccc3nc2n1C1CCCCC1	-14%	91%	?	-1%	0%
COc1cc(CNC(=O)c2ccc3nc(Cc4ccccc4)oc3c2)cc(OC)c1OC	-1%	-3%	·	·	·
CCOC(=O)c1c(NC(=O)Nc2ccc(Cl)cc2)sc(C)c1C	1%	14%	-15%	-23%	-9%
COc1ccccc1CNC(=O)c1ccc2c(c1)N(Cc1cc(C)ccc1C)C(=O)c1ccccc1S2	-7%	6%	·	·	·
CCN(CC)CCCNC(=O)C(C)n1nc(C)n2c(cc3occc32)c1=O (stereo not given)	-7%	-14%	·	11%	·
CC(=O)C1=C(c2ccc(Br)cc2)C(=O)c2ccccc2C1=O	3.5µM*	?	-56%	-95%	-32%
Cc1ccc(C(=O)NCC(c2ccco2)N2CCc3ccccc3C2)cc1C (stereo not given)	-4%	11µM*	-21%	-17%	-3%
Cc1cccc(S(=O)(=O)c2cn(Cc3ccc(F)cc3)c3cc(N4CCCCC4)c(F)cc3c2=O)c1	-5%	-7%	·	·	·
Cc1ccc(-c2nc(CS(=O)(=O)CC(=O)N3CCCCCC3)c(C)o2)cc1	-11%	10µM*	6%	-23%	3%
Cc1ccc(S(=O)(=O)N(CC(=O)Nc2cccnc2)c2cc(Cl)ccc2C)cc1	-26%	10µM*	·	·	·
COc1ccccc1C(=O)COC(=O)C1(C)CC1(Cl)Cl (stereo not given)	10%	10µM*	-16%	14%	1%
COc1ccc(S(=O)(=O)N(C(=O)c2ccncc2)c2ccc3oc4c(c3c2)CCCC4)cc1	?	10µM*	-12%	-72%	-14%
CCOC(=O)N/N=C/c1ccccc1F	-10%	-10%	29%	10µM*	0%
CCOC(=O)c1ccc(-c2ccc(/C=N/NC(=O)Cc3nnc(N)s3)o2)cc1	0%	43%	13%	2.2µM*	2%
Cc1ccc(F)c([C@H]2[C@H]3C=CC[C@@H](C)[C@@H]3C(=O)N2Cc2ccccc2)c1	6%	10µM*	-10%	-4%	-3%
CCOC(=O)c1c(NC(=O)CSc2nnc(-c3c[nH]c4ccccc34)n2CCOC)sc2c1CCCC2	-13%	11µM*	-22%	-63%	-1%
COc1cc2c(NC3CCN(C(C)C)CC3)nc(N3CCCN(C)CC3)nc2cc1OCCCN(C)C	·	·	·	-11%	·
O=C(c1ccc(-c2ccccc2Cl)o1)N1CCCCCCC1	-16%	5.6µM*	-53%	?	?
COc1ccc(N(CC(O)Cn2c3ccccc3c3ccccc32)S(=O)(=O)c2ccccc2)cc1 (stereo not given)	10%	11µM*	1%	-89%	-9%
Cc1ccc2nc3c(cc2c1)CN(Cc1ccco1)C(=NCC1CCCO1)S3 (stereo not given)	-11%	2.2µM*	-11%	-47%	-2%
N=c1ccn(CC(=O)c2ccc(-c3ccccc3)cc2)cc1	-9%	-31%	-77%	-58%	-1%
N#Cc1ccccc1Cn1c(SCC(=O)NCc2ccccc2)nc2ccccc21	-1%	-12%	·	-25%	·
O=C(CN1C=NS(=O)(=O)c2ccccc21)Nc1ccc(F)cc1	-4%	-2%	·	·	·
CNC(=O)c1c(O)c2cccc3c2n(c1=O)CCC3	?	1.8µM*	-46%	-91%	4%
N=c1c(S(=O)(=O)c2ccccc2)cc2c(=O)n3ccccc3nc2n1C1CCCCC1	0%	10µM*	-39%	-40%	23%
COc1ccccc1C(CNC(=O)CCNS(=O)(=O)c1ccc(Br)cc1)N1CCCC1 (stereo not given)	-14%	10µM*	-49%	-21%	8%
CCn1c(SCC(=O)Nc2cc(C)ccc2F)nnc1-c1ccccc1O	-19%	?	·	·	·
CCS(=O)(=O)NCCc1csc2nc(-c3ccc(OC)cc3)nn12	0%	14%	·	·	·
O=C(N/N=C1\CCc2ccccc21)c1ccc(O)cc1	-6%[7.66 µM]	-13%[7.66 µM]	12%	2µM*	0%
CC1Nc2ncnc(N3CCN(c4ccccc4)CC3)c2N(Cc2ccc(Cl)cc2)C1=O (stereo not given)	-56%	10µM*	-39%	-18%	0%
